Pf growth 48h = inhibits P. falciparum growth in the first generation, 48 h; P. falciparum luciferase growth in erythrocytes, 48 h; Potency, µM (series often up to 28.7 µM), without a hit: top-dose activity change, negative = inhibition, actives largely listed as inhibitors; actives 5.9% (n = 310,000); AID 504832; active means well fitted inhibition curve with a large enough effect; inconclusive means small, poorly fitted or top-dose-only effect, or another doubt; inactive means no such curve, though single readings can be large or run the other way; further: on the % scale 0 is the no-effect control and ±100 the full control effect
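Cell-based growth assay: transgenic P. falciparum expressing firefly luciferase, cultured in red cells within RPMI 1640 containing 0.5% w/v Albumax, 24 mM bicarbonate and gentamycin. A drop in luciferase activity indicates inhibition.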
Pf growth 96h = inhibits malaria parasite growth, 96 h. Potency, µM (series often up to 28.7 µM), inactives show at the top dose activity change, negative = inhibition, usual class: inhibitors. P. falciparum luciferase reporter growth, 96 h. actives 6.9% (n = 320,000); active means well fitted inhibition curve with a large enough effect; inconclusive means small, poorly fitted or top-dose-only effect, or another doubt; inactive means no such curve, though single readings can be large or run the other way; further: on the % scale 0 is the no-effect control and ±100 the full control effect
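Parasite growth measured via integrated firefly luciferase reporter in P. falciparum. Infected erythrocytes at 2% hematocrit, 0.05% parasitemia final were treated 96 hours at 37 C under 5% CO2, and luminescence was read.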
NS1 function inh = influenza NS1 inhibition | Potency, µM (series often up to 46.1 µM), without a hit: at the highest dose activity, positive = more growth | actives 0.4% (n = 270,000); further: actives are rising curves; nearly all actives have a fitted effect of over 50% in size
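Growth recovery, yeast-based: influenza A NS1 expressed in S. cerevisiae causes slow growth, and suppressors are detected by OD600. The parent strain without NS1 is used as positive control.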
SARS PLpro yeast = blocks SARS-CoV papain-like protease in a yeast assay | AID 485353 | Potency, µM (series often up to 32.9 µM), inactives show at the top dose activity, positive = growth rescue, actives largely listed as activators | S. cerevisiae expressing SARS-CoV PLpro, growth rescue | actives 0.19% (n = 330,000); further: 0% is about no effect; nearly all actives have a fitted effect of over 55% in size
Starred values were filed as active, the others as inactive; ? = inconclusive; nt = no result given; [ ] = dose if it differs, or a comment. Hits are enriched below; roughly 10% of the tested compounds scored in any of these assays. Unless noted, the call rests on the fitted dose curve. Potency means the concentration at half of the fitted maximal effect.

SMILES | Pf growth 48h | Pf growth 96h | NS1 function inh | SARS PLpro yeast
CC(C)(C)C(=O)Cn1c(NCCCO)nc2ccccc21 | 11% | 12µM* | 0% | 3%
Cc1cccc(C(=O)OC(C)C(=O)N2CCN(Cc3ccccc3)CC2)c1 (configuration not stated) | 12% | 13% | nt | -7%
O=C(CN1CCN(C(=O)C2CCCO2)CC1)Nc1ccc(F)cc1 (configuration not stated) | -9% | -7% | 11% | -2%
CC1(C)CN=C(Nc2ccc(F)c(Cl)c2)S1 | ? | ? | 3% | -1%
CCCn1ccnc1SC(C)C(=O)Nc1c(C)n(C)n(-c2ccccc2)c1=O (configuration not stated) | ? | -17% | nt | 1%
Cc1ccc(C(=O)c2cnc3ccccc3c2-c2ccccc2)cc1 | 13µM* | 10µM* | -45% | -19%
CC[N+](CC)(CC#CCO)CC#Cc1ccccc1 | ? | 10µM* | nt | -1%
COc1ccc([C@]23Cc4cc(C#N)ccc4C(O2)C2=C(CC4(CCCCC4)OC2=O)O3)cc1 | ? | 0.76µM* | ? | -2%[6.58 µM]
CCN1C(=NCCN2CCOCC2)N[C@@H](CCc2ccccc2)C(C(=O)OC)=C1C | ? | 102% | -6% | ?
CC12CCC(=O)N1C(C(=O)Nc1cc(C(F)(F)F)ccc1N1CCCCC1)CS2 (configuration not stated) | 9.3µM* | ? | nt | 2%
Cc1cc(N)ccc1-n1c(C)ccc1C | 7.4µM* | 11% | 6% | -14%
O=C(CSc1nc2ccccc2s1)N1c2ccccc2Sc2ccc(C(F)(F)F)cc21 | 15µM* | ? | 13% | 4%
COc1cc2c(cc1OC)/C(=C/C(=O)c1ccc([N+](=O)[O-])c(C)c1)NCC2 | 9.3µM* | 5.2µM* | 4% | 2%
COc1cc(NC(=O)CSc2nc3[nH]ncc3c(=O)n2-c2ccccc2C)cc(OC)c1OC | 10µM* | 6% | -7% | 1%
CCN1CCN(C(=O)c2ccccc2N(Cc2ccccc2)S(=O)(=O)c2ccc(C)cc2)CC1 | nt | 15µM* | -1% | -3%
Cn1c(CC(=O)c2ccc(Br)cc2)[n+](C)c2ccccc21 | 13µM* | 0.74µM* | nt | 1%
CC(C)(C)c1ccc(C(=O)Nc2ccc(C(=O)N3CCCC3)cc2)cc1 | ? | -20% | -12% | ?
Cc1onc(-c2c(Cl)cccc2Cl)c1/C(N)=N/OC(=O)C(C)(C)C | 12µM* | 8.3µM* | -4% | -3%
COc1ccc2oc(=Nc3ccc(C(=O)O)cc3)c(C(=O)NCc3ccco3)cc2c1 | 266% | ? | nt | 0%
O=C(NCc1cccs1)c1nc2c(nnn2Cc2ccccc2Cl)c(=O)[nH]1 | 4.1µM* | -27% | -3% | 10%
CCOc1ccc2oc(C(=O)NCC(C)(C)CN(C)C)c(C)c2c1 | 27% | -24% | nt | 2%
Cc1ccc(O)c(C(CC(=O)NC(C)C)c2ccccc2)c1 (configuration not stated) | -19% | 13µM* | -2% | 0%
O=C(CSCc1cc(=O)n2ccsc2n1)Nc1ccccc1 | 16% | ? | -8% | 2%
CCOc1ccccc1Nc1nnc(SCC(=O)NC2CC2)s1 | nt | nt | nt | -1%
O=C(O)c1cc(-c2ccncc2)nc2ccccc12 | nt | nt | 2% | nt
SMILES | Pf growth 48h | Pf growth 96h | NS1 function inh | SARS PLpro yeast
O=C(O)CCN1C(=O)c2ccc(NC(=O)CCc3ccccc3)cc2C1=O | -1% | 12µM* | 6% | 0%
CN(CC(O)COCc1ccccc1F)C1CCCCC1 (configuration not stated) | 22% | -6% | -7% | -2%
N#CC1=C(Nc2ccccc2)SC=C(c2ccccc2)N=C1N1CCOCC1 | nt | ? | 6% | 10%
O=C(CSc1nncs1)Nc1ccc(Cl)cc1C(F)(F)F | 3% | 9% | nt | -3%
Cc1cc(NC(=O)C(C)SCC(=O)N(C)CC(=O)Nc2ccc(F)cc2)no1 (configuration not stated) | 7% | 20% | nt | 1%
C[C@@H](Cc1ccc(Cl)cc1Cl)NO | nt | nt | -33% | nt
COc1ccc([C@H]2[C@H](C(=O)OC(C)(C)C)N3N=Cc4ccccc4C3C23C(=O)c2ccccc2C3=O)c(OC)c1 (some centres not stated) | 2.9µM* | 1µM* | 23% | 17%
C[n+]1c(/C=C/c2ccc3c(c2)OCO3)ccc2ccccc21 | 429% | -18% | nt | -4%
COC(=O)C1=C(c2cccc(C#N)c2)C[C@@H]2CC[C@H]1N2C(=O)NCc1cc(C)oc1C(F)(F)F | 12µM* | ? | nt | 3%
CN(C(=O)CSc1nc2ccccc2n1C)C1CCS(=O)(=O)C1 (configuration not stated) | -14% | 20% | nt | -3%
Cc1ccc(SCC(=O)Nc2ccc(-c3nc4ccccc4[nH]3)cc2)cc1 | 12µM* | 41% | 1% | 4%
Cc1ccc(NC(=O)C(=O)c2cn(CC(=O)N3CCCCC3)c3ccccc23)cc1 | 49% | ? | -42% | -2%
COc1cccc2sc(Nc3nnc(-c4cccs4)o3)nc12 | ? | 144% | -123% | -15%
O=C(C1=COCCO1)N1CCN(S(=O)(=O)c2cccc(Cl)c2Cl)CC1 | ? | 15µM* | -2% | -3%
Cc1onc(-c2c(Cl)cccc2Cl)c1/C(N)=N/OC(=O)N(C)C | ? | ? | 2% | 0%
COC(=O)C1=C(CS(=O)(=O)c2cc(Cl)ccc2OC)NC(=O)NC1c1ccc(O)c(OC)c1 (configuration not stated) | 6% | ? | 2% | -1%
COc1ccc(NC2CCCN(C(=O)C3(C)CCCCC3)C2)cc1 (configuration not stated) | ? | 39% | -20% | 17%
O=C(NCCS(=O)(=O)NC1CCCCC1)c1ccc2c(c1)OCO2 | 0% | 30% | nt | 1%
Cn1c(=O)n(Cc2ccc(F)cc2)c(=O)c2c1nc1n2CCCN1Cc1ccccc1 | 2.1µM* | 1.3µM* | -36% | 2%
COc1ccc(CCN(C)C2CCCN(C(=O)CCC(F)(F)F)C2)cc1OC (configuration not stated) | -19% | ? | 2% | -3%
O=C(O)CCCN1C(=O)/C(=C\c2ccco2)SC1=S | -9% | 2.9µM* | -5% | 0%
O=C1c2ccccc2C2(c3ccccc3)N1CCN2C(=O)C(Cl)(Cl)Cl (configuration not stated) | nt | 0.83µM* | 0% | -6%
CCCCCCCCCCCCCCCC[N+](C)(C)CC | 3.3µM* | 2.6µM* | nt | nt

Screens deposited in PubChem BioAssay by National Center for Advancing Translational Sciences (NCATS).
